Values joined by “and” are separate entries in the source; they are usually repeats but may differ in a detail not shown here. Equal entries are not always repeated. Inconclusive results are not listed. Active and inactive are the calls of the source. Unless noted, the call rests on the fitted dose curve; in most records, active means well fitted curve in the direction sought with a large enough effect; inconclusive means small, poorly fitted or top-dose-only effect, or another doubt; inactive means no such curve, though single readings can be large; an effect the other way counts as inactive or inconclusive.
What was measured:
[1] = qHTS profiling of the MIPE4 collection as inhibitors of Plasmodium falciparum (3D7) proliferation (AID 743344; call rule not given here;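 further: scaled between DMSO vehicle wells and 0.29 µM artemisinin as full inhibition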); settings: P. falciparum 3D7 in erythrocytes, SYBR Green DNA fluorescence, 72 h; at 28.5 µM unless noted
Method in brief: (§1)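 Parasite DNA was quantified by SYBR Green I fluorescence (ex 485, em 535 nm) after overnight lysis in saponin/Triton buffer at room temperature. Cultures at 0.3% parasitemia and 2.5% hematocrit were first exposed to compound for 72 h at 37 C; signals were normalised to artemisinin (0.29 uM) and vehicle wells.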

[2] = qHTS profiling of the MIPE4 collection as inhibitors of Plasmodium falciparum (DD2) proliferation (AID 743345; call rule not given here); settings: P. falciparum Dd2 in erythrocytes, SYBR Green DNA, 72 h; at 28.5 µM unless noted
Method in brief: as §1

[3] = qHTS profiling of the MIPE4 collection as inhibitors of Plasmodium falciparum (DD2) proliferation (Rep 2) (AID 743346; call rule not given here); settings: P. falciparum Dd2 in erythrocytes, SYBR Green DNA, 72 h; at 28.5 µM unless noted
Method in brief: as §1

[4] = qHTS profiling of the MIPE4 collection as inhibitors of Plasmodium falciparum (HB3) proliferation (AID 743347; call rule not given here;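 further: plate controls were DMSO vehicle wells for no effect and artemisinin wells for full effect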); settings: P. falciparum HB3 in erythrocytes, SYBR Green DNA, 72 h; at 28.5 µM unless noted
Method in brief: as §1

[5] = qHTS assay for measurement of the activity of small molecule inhibitors on Zika virus induced Caspase-3 activity in human iPSC derived neural progenitor cells (hNPCs) (AID 1224857); further: % of control where 0% means no effect; nearly all actives have a fitted effect of over 65% in size
Method in brief: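 After overnight (16–20 h) culture at 350 cells/well, hNPCs get compound, then ZIKV 2 FFU/cell one hour later. Six hours on, Caspase-Glo 3/7 is added and luminescence measured.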

[6] = qHTS assay for measurement of the activity of small molecule inhibitors on Zika virus induced Caspase-3 activity in human astrocytoma cells (AID 1224859);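 further: plate controls were ZIKV-infected untreated cells for no effect and uninfected cells for full effect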
Method in brief: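 Inhibition of Zika-induced caspase-3/7 activity: SNB-19 cells, 1 h compound pretreatment, ZIKV 2 FFU/cell for 6 h at 37 C, Caspase-Glo luminescence read-out.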

[7] = qHTS Screen of the MIPE 4.0 Collection Against Ewings Sarcoma (RDES) (AID 1259252); further: potency means the concentration at half of the fitted maximal effect; nearly all actives have a fitted effect of over 35% in size
Method in brief: (§2)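 CellTiter-Glo luminescence after 48 h compound exposure (titration) gave viability; percent activity used DMSO-treated cells as no inhibition and medium-only wells as full inhibition. Cells grown in RPMI/5% FBS, dosed 4 h post-seeding.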

[8] = qHTS Screen of the MIPE 4.0 Collection Against Ewings Sarcoma (TC71) (AID 1259253); further: potency means the concentration at half of the fitted maximal effect; nearly all actives have a fitted effect of over 40% in size
Method in brief: as §2

[9] = qHTS Screen of the MIPE 4.0 Collection Against Ewings Sarcoma (EW8) (AID 1259255); further: potency means the concentration at half of the fitted maximal effect; nearly all actives have a fitted effect of over 35% in size
Method in brief: as §2

[10] = qHTS Screen of the MIPE 4.0 Collection Against Ewings Sarcoma (TC32) (AID 1259256); further: potency means the concentration at half of the fitted maximal effect; nearly all actives have a fitted effect of over 45% in size
Method in brief: as §2

[11] = High-throughput drug toxicity screening in the BPDCN cell line Cal-1 (AID 1224825); settings: Cal-1 BPDCN cell viability, qHTS; at 45.8 µM (top of the series) unless noted
Method in brief: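 Percent activity derived from CellTiter-Glo luminescence, scaling DMSO to 100% and 9.2 uM final bortezomib to 0%. BPDCN Cal-1 cells (500/well, RPMI plus 10% FBS) incubated with compounds 48 hours at 37C before reading.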

[12] = qHTS profiling for inhibitors of Plasmodium falciparum (3D7) proliferation (AID 743322);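 further: infected erythrocytes exposed to compound for 72 h before lysis; 100% = DMSO vehicle wells and 0% = 0.29 µM artemisinin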; settings: P. falciparum 3D7 proliferation; at 28.7 µM (top of the series)
Method in brief: as §1

[13] = qHTS profiling for inhibitors of Plasmodium falciparum (DD2) proliferation (AID 743323; call rule not given here); settings: lower = more inhibition; at 28.7 µM (top of the series)
Method in brief: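 Parasite proliferation measured via DNA-dye fluorescence, as uninfected erythrocytes lack DNA. Cultures at 0.3% parasitemia and 2.5% hematocrit incubated 72 h with compound; signal scaled between vehicle and 0.29 uM artemisinin wells.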

[14] = qHTS profiling for inhibitors of Plasmodium falciparum (HB3) proliferation (AID 743324); settings: Plasmodium falciparum HB3 blood-stage proliferation; at 28.7 µM (top of the series);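 further: 100% = DMSO vehicle wells and 0% = artemisinin-treated control wells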
Method in brief: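 SYBR Green fluorescence (485 ex/535 em) of lysed cultures, incubated overnight at room temperature in the dark, quantifies parasite DNA. Infected erythrocytes at 0.3% parasitemia and 2.5% hematocrit were exposed 72 h; values normalized to DMSO and 0.29 uM artemisinin controls.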

[15] = Identifying Small Molecule Inhibitors of Pancreatic Cancer Stem Cells (Panc1, Spheroid) (AID 1259359);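 further: potency means the concentration at half of the fitted maximal effect; compound exposure lasted 48 h before reading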
Method in brief: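 Spheroids grown 14 days in stem cell media on hydrogel-coated nonadherent plates; 2D lines seeded directly. Compounds added after 4 h attachment, 48 h at 37C, 5% CO2; CellTiter-Glo luminescence normalized to DMSO (no inhibition) and no-cell wells (full inhibition).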

[16] = Identifying Small Molecule Inhibitors of Pancreatic Cancer Stem Cells (A2780, Spheroid) (AID 1259357); settings: Potency: A2780 spheroid viability;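 further: spheroids pre-formed over 14 days in stem cell medium on hydrogel; potency means the concentration at half of the fitted maximal effect; compound exposure lasted 48 h before the ATP luminescence read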
Method in brief: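 Viability is scored by CellTiter-Glo luminescence 48 h after dosing, expressed as percent activity against vehicle and no-cell references. Spheroid formats rely on cells cultured 14 days in stem cell media beforehand.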

SMILES	parasite growth, % of DMSO control [1]	parasite growth remaining, % of DMSO control (lower = more inhibition) [2]	parasite growth, % of control (lower = inhibition) [3]	growth, % of control [4]	Potency [5]	Potency [6]	Potency [7]	Potency [8]	Potency [9]	Potency [10]	viability (% of control) [11]	remaining parasite growth % (stronger effect = lower value) [12]	activity, percent of control [13]	remaining proliferation (% of control), lower = more inhibition [14]	Potency [15]	Potency [16]
OCCCNc1cc(-c2ccnc(Nc3cccc(Cl)c3)n2)ccn1	5.7%	10.1%	19.1%	6.21%	inactive	inactive	166 nM (active)	118 nM (active)	148 nM (active)	166 nM (active)						
CNC(=O)CN1CCC(Oc2cc3c(Nc4cccc(Cl)c4F)ncnc3cc2OC)CC1	11.2%	41.4%		5.64%	inactive	inactive	14.8 nM (active)	52.6 nM (active)	105 nM (active)	52.6 nM (active)	7.61%					
O=C(NC1CCNCC1)c1[nH]ncc1NC(=O)c1c(Cl)cccc1Cl	10.8%	11.4%		8.44%	inactive	inactive	187 nM (active)	264 nM (active)	418 nM (active)	209 nM (active)	2.11%	5.64% and 1.64%	9.64% and 5.01%	9.9% and 2.81%	1.32 µM (active) and 1.05 µM (active)	
COC(=O)Nc1ccc(-c2nc(N3CCOCC3)c3cnn(C4CCN(Cc5cccnc5)CC4)c3n2)cc1	5.62%	7.48%	9.27%	4.59%	inactive	inactive	166 nM (active)	59 nM (active)	83.3 nM (active)	46.9 nM (active)	3.04%					
O=C(Nc1cc(C(F)(F)F)cc(C(F)(F)F)c1)c1cc(Cl)ccc1O	5.26%			5.57%		inactive	1180 nM (active)	1050 nM (active)	2350 nM (active)	1180 nM (active)	2.38%	-1.15%	0.0029%	-0.617%	372 nM (active)	526 nM (active)
